# High-throughput results from PubChem BioAssay.
# NOMO-1 viab: STK33 inhibitor candidate reducing NOMO-1 cell viability; inhibition, % (concentration not given with the values); actives 7.5% (n = 37,000); NOMO-1 AML viability, CellTiter-Glo luminescence, 72 h; in the data active means inhibition above about 80%; inconclusive means no clear call, values can overlap the other calls
# MITF inh: inhibitors of MITF | actives 0.28% (n = 37,000) | inhibition, % (test concentration not listed) | TRPM1 promoter luciferase, luminescence, 24 h | AID 2240; in the data active means inhibition above about 85%; inconclusive means no clear call, values can overlap the other calls; inactive means below about 68%;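 further: human melanocyte line stably carrying TRPM1 promoter luciferase reporter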
# Shh pathway inh: blocks Sonic Hedgehog signaling. Shh-LIGHT2 Gli-luciferase reporter, 30 h. inhibition, % (test concentration not listed). actives 2.1% (n = 22,000);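 active means mean inhibition across valid replicates above about 65%, limit read from the data; inconclusive means mean under the limit, yet half or more replicates past it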;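 further: pathway switched on by Shh-conditioned medium diluted 1 in 25 in low serum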
# * = called active by the depositor; ? = inconclusive; / = not tested or not shown. Shown are actives, neighbours in structure and some others; about 7.8% of the full set was active somewhere.
SMILES,NOMO-1 viab,MITF inh,Shh pathway inh
C[C@@H]1CN([C@@H](C)CO)C(=O)c2cc(NS(=O)(=O)c3ccc(F)cc3)ccc2O[C@@H]1CN(C)Cc1ccc(-c2ccccc2)cc1,111.4*,31.2,/
N=C1S/C(=C/c2ccccc2)C(=O)N1c1nonc1N,27.9,-27.9,-80.6
C[C@@H]1CN([C@H](C)CO)C(=O)c2cccc(NC(=O)Nc3ccc4c(c3)OCO4)c2O[C@H]1CN(C)Cc1ccc2c(c1)OCO2,101.0*,-20.8,-21.0
O=C1C=CC(O)(/C=C/C(=O)OC[C@H]2O[C@@H](Oc3ccc(O)cc3)[C@H](O)[C@@H](OC(=O)/C=C/C3(O)C=CC(=O)C=C3)[C@@H]2O)C=C1,87.2*,-5.5,-5.5
COc1ccc(C2C(C#N)=C(N)Oc3n[nH]c(-c4ccccc4)c32)cc1CSc1ccccn1 (stereo unspecified),17.2,-1.3,/
CC1(C)Cc2nc(-c3ccccc3)nc(SCC(=O)Nc3ccc(Br)cc3)c2CO1,101.3*,1.2,/
COc1ccc(NC(=O)CC2NC(=O)NC2=O)cc1 (stereo unspecified),-3.6,-0.7,/
CN(CC(=O)Nc1ccccc1C(=O)N1CCCCC1)S(=O)(=O)c1ccc2ccccc2c1,26.1,26.8,/
Cc1cc(C)c(NC(=O)C(C)N(c2ccc(Oc3ccccc3)cc2)S(C)(=O)=O)c(C)c1 (stereo unspecified),14.7,4.4,/
C[C@H]1CN([C@@H](C)CO)C(=O)Cc2cc(NC(=O)Cc3ccccc3)ccc2O[C@@H]1CN(C)Cc1ccc(Oc2ccccc2)cc1,74.9,9.2,16.0
COC(=O)c1cc(NC(=O)CN(c2ccc(F)c(Cl)c2)S(C)(=O)=O)ccc1Cl,95.8*,-3.4,/
COc1ccc(-c2nc3cc(NC(=O)COc4ccc([N+](=O)[O-])cc4)ccc3o2)cc1Cl,22.4,36.6,/
CC1(C)Cc2c(sc3ncn4nc(-c5ccccc5)nc4c23)C(C)(C)N1,117.5*,18.3,-12.5
O=C(OC1(C#CCN2CCCCC2)CCCCC1)c1ccccc1,116.6*,58.9,58.7
CS(=O)(=O)N(CC(=O)Nc1ccccc1C(F)(F)F)c1ccc2c(c1)OCCO2,-5.0,-6.2,/
C[C@H](CO)N1C[C@H](C)[C@H](CN(C)Cc2ccc(Oc3ccccc3)cc2)Oc2ccc(NS(=O)(=O)c3ccccc3)cc2C1=O,?,3.1,41.4
C[C@@H]1CN([C@H](C)CO)C(=O)c2cccc(NC(=O)C3CCOCC3)c2O[C@@H]1CN(C)Cc1ccc(C(=O)Nc2ccccc2N)cc1,107.2*,2.5,/
C[C@@H]1CN([C@H](C)CO)C(=O)c2cc(NC(=O)Nc3ccc(C(F)(F)F)cc3)ccc2O[C@H]1CN(C)Cc1ccc2c(c1)OCO2,53.6,-5.4,-37.2
N#Cc1ccc(C(=O)Cn2cc(C(F)(F)F)ccc2=O)cc1,9.5,10.3,7.0
Cc1cc(C(=O)Nc2cccc3c2O[C@@H](CN(C)Cc2ccc(Oc4ccccc4)cc2)[C@H](C)CN([C@@H](C)CO)C3=O)n(C)n1,101.8*,53.2,-35.2
C[C@@H]1CN([C@@H](C)CO)C(=O)c2cc(NC(=O)Cc3cn(C)c4ccccc34)ccc2O[C@H]1CN(C)Cc1ccc(C(F)(F)F)cc1,91.3*,54.1,-1.9
C[C@@H]1CCCCO[C@@H](CN(C)CC2CCCCC2)[C@@H](C)CN([C@H](C)CO)C(=O)c2cc(NC(=O)c3ccccc3)ccc2O1,116.8*,27.2,/
Cc1cc(OCC(=O)Nc2cccc(NC(=O)c3cccc(Cl)c3)c2)ccc1Cl,71.2,44.4,/
Cc1ccc([N+](=O)[O-])cc1NC(=O)CN(C)S(=O)(=O)c1ccc(Br)cc1,-17.4,-6.5,/
O=C(CSc1nc2sc3c(c2c(=O)n1Cc1ccco1)CCC3)c1ccccc1,30.8,4.8,/
SMILES,NOMO-1 viab,MITF inh,Shh pathway inh
CS(=O)(=O)N(CC(=O)Nc1cccc(C(F)(F)F)c1)c1ccc(F)c(Cl)c1,53.9,-1.6,/
C[C@H]1CN([C@@H](C)CO)C(=O)c2cccc(NC(=O)CCCCCC(=O)Nc3ccccc3N)c2O[C@@H]1CN(C)S(=O)(=O)c1ccccc1,60.4,-3.6,/
CCc1c(C)sc(NC(=O)COc2ccc(Cl)cc2)c1C(N)=O,-16.7,-41.6,/
COc1ccc(S(=O)(=O)NCCO)cc1-c1nnc2c3ccccc3c(C)nn12,4.2,-25.0,/
CC(C)NC(=O)Nc1cccc2c1O[C@@H](CN(C)Cc1ccc(C(=O)Nc3ccccc3N)cc1)[C@@H](C)CN([C@H](C)CO)C2=O,70.8,-5.1,/
COc1ccc(NC(=O)Nc2cccc3c2O[C@H](CN(C)Cc2ccc(C(F)(F)F)cc2)[C@@H](C)CN([C@H](C)CO)C3=O)cc1,106.2*,15.9,4.7
COc1ccc(CN(C)C[C@@H]2OCCCC[C@@H](C)Oc3ccc(NS(=O)(=O)c4ccc(Cl)cc4)cc3C(=O)N([C@H](C)CO)C[C@@H]2C)cc1,30.5,-4.0,-21.0
C[C@H]1CN([C@@H](C)CO)C(=O)c2cc(NC(=O)Nc3cccc4ccccc34)ccc2O[C@@H]1CN(C)Cc1ccc(Oc2ccccc2)cc1,121.2*,-6.4,13.8
C[C@@H]1CN([C@H](C)CO)C(=O)c2cc(N(C)C)ccc2O[C@@H]1CN(C)Cc1ccc(C(=O)Nc2ccccc2N)cc1,109.7*,40.7,/
CC(=O)Oc1ccc2c(=O)c(Oc3ccc(Cl)cc3)c(C)oc2c1,34.3,34.8,4.0
C[N+]12CCCCC1C(CN1C(=O)c3ccccc3C1=O)CCC2 (stereo unspecified),11.6,13.5,/
C[C@@H]1CCCCO[C@H](CN(C)C(=O)Nc2ccc(C(F)(F)F)cc2)[C@@H](C)CN([C@H](C)CO)C(=O)c2cc(NS(=O)(=O)c3ccc(F)cc3)ccc2O1,64.9,40.6,30.7
C[C@H]1CN([C@@H](C)CO)C(=O)c2cc(NC(=O)Nc3ccc4c(c3)OCO4)ccc2O[C@@H]1CN(C)Cc1ccc(-c2ccccc2)cc1,111.8*,9.5,8.8
Cc1nn(-c2ccccc2)c(C)c1Sc1n[nH]c(=O)[nH]c1=O,34.5,-2.9,-20.3
C[C@H]1CN([C@@H](C)CO)C(=O)Cc2cc(NC(=O)CCCCCC(=O)Nc3ccccc3N)ccc2O[C@@H]1CN(C)Cc1ccc(Oc2ccccc2)cc1,122.3*,7.2,/
Cc1cc(=O)oc2cc(OC3OC(CO)C(O)C(O)C3O)ccc12 (stereo unspecified),-13.1,-10.8,-22.5
CC(NS(=O)(=O)c1ccc(C(C)(C)C)cc1)c1ccccc1 (stereo unspecified),-26.7,-17.1,3.7
